Screens (PubChem BioAssay)
HT1080-NT tox – qHTS for induction of synthetic lethality in tumor cells producing 2HG: qHTS for the HT-1080-NT fibrosarcoma cell line | HT-1080-NT fibrosarcoma viability, CellTiter-Glo ATP luminescence, 48 h | Potency, µM (top dose mostly 46.1 µM), hits mostly cytotoxic | 360,000 tested, 1.6% active;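 also: NT is the 2HG producing partner of a matched IDH1 knockdown line; nearly all actives have a fitted effect of over 55% in size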
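HT-1080-NT fibrosarcoma cells (2HG-overproducing), 750 cells/well in RPMI with 5% FBS, dosed after 2 h and incubated 48 h at 37C. CellTiter-Glo luminescence normalized to DMSO and no-cell wells; concentration-response curves fitted and classed.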
IL1B secr inh – qHTS for Inhibitors of Inflammasome Signaling: IL-1-beta AlphaLISA Primary Screen | THP-1 LPS/ATP IL-1B secretion, AlphaLISA, 16 h; active compounds read low | activity change, % at 57.5 µM | 360,000 tested, 4.7% active | AID 743279, 2014; in the data active = activity change below about -50%; inconclusive = mostly about -30% to -49%
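THP-1 cells pretreated 1 hr with compounds (up to 57.5 uM final), then stimulated with LPS (250 ng/mL final) plus ATP (1.25 mM final); secreted IL-1B measured by AlphaLISA after 16 hr, decreased signal indicating inhibition.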
TDP1 cell CPT – qHTS for Inhibitors of human tyrosyl-DNA phosphodiesterase 1 (TDP1): qHTS in cells in presence of CPT; AID 686979, 2013; chicken DT40 Tdp1-/-;hTDP1 cells + 20 nM CPT, ATP luminescence, 48 h; 420,000 tested, 12% active; Potency, µM (series often up to 46.2 µM), most hits filed as inhibitors; also: nearly all actives have a fitted effect of over 55% in size
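Chicken DT40 Tdp1-/- cells stably complemented with human TDP1 were seeded at 400 cells/well in medium containing 20 nM camptothecin, exposed to pin-transferred compounds, and grown at 37 °C for at least 48 hr. Viability was read as ATP luminescence.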
TDP1 cell noCPT – qHTS for Inhibitors of human tyrosyl-DNA phosphodiesterase 1 (TDP1): qHTS in cells in absence of CPT; DT40 Tdp1-/- hTDP1 cells, no CPT, ATP luminescence, 48 h; Potency, µM (top dose mostly 46.2 µM), hits mostly inhibitors; 420,000 tested, 15% active; AID 686978, 2013; also: nearly all actives have a fitted effect of over 55% in size
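Compound effects on proliferation are scored in DT40 Tdp1-/-;hTDP1 cells in the absence of CPT. ATP levels (CellTiter-Glo luminescence) are recorded after a ≥48 hr, 37 °C incubation.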
ALOX12 inh – Primary qHTS assay for inhibitors of human arachidonate 12S-lipoxygenase (ALOX12): Round 2. Polyunsaturated fatty acid lipoxygenase ALOX12 (Homo sapiens), P18054. purified 12hLO, xylenol orange hydroperoxide absorbance. Potency, µM (highest dose often 108 µM), usual class: inhibitors. 580,000 tested, 1.1% active. AID 1671190, 2021
Target sequence (P18054 whole entry, looked up): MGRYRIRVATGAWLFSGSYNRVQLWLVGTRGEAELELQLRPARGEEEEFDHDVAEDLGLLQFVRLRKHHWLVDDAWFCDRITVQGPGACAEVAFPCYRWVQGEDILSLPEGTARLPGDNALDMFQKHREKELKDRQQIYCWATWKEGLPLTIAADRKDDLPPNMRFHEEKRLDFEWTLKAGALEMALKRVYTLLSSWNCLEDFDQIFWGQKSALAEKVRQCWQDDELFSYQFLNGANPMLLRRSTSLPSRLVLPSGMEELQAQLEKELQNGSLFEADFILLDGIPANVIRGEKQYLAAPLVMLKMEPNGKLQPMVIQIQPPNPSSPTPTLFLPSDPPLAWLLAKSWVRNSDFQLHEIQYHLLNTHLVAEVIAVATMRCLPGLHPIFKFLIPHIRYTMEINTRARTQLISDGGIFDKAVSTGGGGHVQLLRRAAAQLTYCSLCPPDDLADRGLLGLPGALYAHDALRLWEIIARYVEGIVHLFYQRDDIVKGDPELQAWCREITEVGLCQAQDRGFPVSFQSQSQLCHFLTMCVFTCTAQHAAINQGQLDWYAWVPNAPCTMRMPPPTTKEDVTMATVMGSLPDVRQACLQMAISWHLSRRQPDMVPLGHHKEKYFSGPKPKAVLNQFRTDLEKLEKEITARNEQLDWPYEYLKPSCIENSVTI
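Purified human 12hLO at 150 nM in 25 mM Hepes, 0.01% Triton X-100, pH 7.0, preincubated 15 min at room temperature with compound. Reaction started with 40 uM arachidonic acid, 30 min at room temperature. Hydroperoxide measured by Fe-xylenol orange, 573/405 nm absorbance ratio.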
HT1080 IDH1KD tx – qHTS for induction of synthetic lethality in tumor cells producing 2HG: qHTS for the HT-1080-IDH1KD cell line; HT-1080 IDH1 knockdown viability, ATP luminescence, 48 h; Potency, µM (doses to about 46.1 µM), usual class: cytotoxic; 360,000 tested, 2% active
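Assay cells: HT-1080 with IDH1 knockdown, 750 per well, RPMI/5% FBS. Exposure: 48 h at 37 °C following 2 h pre-incubation. Read: CellTiter-Glo luminescence; fitted concentration-response, curve class assigned.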
A number is an active result; – = inactive; ? = inconclusive; · = not tested or not shown. Only a selection was taken, and hits are over-represented in it overall. Unless noted, calls follow the shape of the dose curve; as a rule, active = well fitted curve in the direction sought with a large enough effect; inconclusive = small, poorly fitted or top-dose-only effect, or another doubt; inactive = no such curve, though single readings can be large; an effect the other way counts as inactive or inconclusive.

SMILES	HT1080-NT tox	IL1B secr inh	TDP1 cell CPT	TDP1 cell noCPT	ALOX12 inh	HT1080 IDH1KD tx
O=C(NCc1ccc(F)cc1)C1CCN(c2cn[nH]c(=O)c2)C1 (stereo unspecified)	·	·	·	·	–	·
CN(C)S(=O)(=O)c1cccc(NC(=O)c2ccc3nccnc3c2)c1	–	–	13µM	23µM	–	–
CCc1ccccc1N(C)S(=O)(=O)c1ccc2[nH]cc(C(=O)N3CCc4ccccc43)c(=O)c2c1	?	–	?	18µM	–	?
CN(CC(=O)NC(N)=O)Cc1ccc(F)c(F)c1	·	·	·	·	–	·
CCOc1ccc(N(C)S(=O)(=O)c2ccc3[nH]cc(C(=O)NCCCOC)c(=O)c3c2)cc1	–	–	23µM	21µM	–	–
COC(/C(=N/O)c1ccc(Cl)cc1)c1ccccc1 (stereo unspecified)	?	–	?	23µM	–	?
N#C/C(=C\c1cn(Cc2ccccc2)c2ccccc12)C(=O)NCc1ccco1	–	–	?	?	–	–
COc1ccc(S(=O)(=O)N(C)C[C@H]2Oc3ccc(NC(=O)Nc4ccc5c(c4)OCO5)cc3C(=O)N([C@H](C)CO)C[C@@H]2C)cc1	–	–	20.6µM	?	–	–
COc1ccc(Cl)cc1C(=O)N1CCC2(CC1)NC(=O)N(c1ccccc1Cl)N2	·	·	·	·	1.8µM	·
COC(/C=C/Nc1ccc(Cl)cc1)=C(C#N)C#N	–	–	–	–	–	–
C=CCNC(=O)c1c[nH]c2ccc(S(=O)(=O)N(C)c3ccc(OCC)cc3)cc2c1=O	–	–	21µM	21µM	–	–
O=C1N/C(=N\N=C\c2cccs2)SC1Cc1cccc(Cl)c1Cl (stereo unspecified)	4.6µM	–	3.3µM	5.2µM	–	6.5µM
O=C(Oc1ccc(-c2ccccc2)cc1)c1ccco1	–	–	–	–	–	–
COc1ccc(CCNc2ncnc3c2cnn3-c2ccc(C)c(Cl)c2)cc1	·	·	21µM	?	?	·
CCOc1ccc(-c2[nH]ncc2-c2ccccc2OC)c(O)c1	·	·	·	·	–	·
COc1cccc(CN2CCCC3(CCN(C(=O)c4cccnc4)C3)C2=O)c1OC (stereo unspecified)	·	·	·	·	–	·
CC(=O)OC[C@H]1O[C@@](COC(C)=O)(O[C@H]2O[C@H](COC(C)=O)[C@@H](OC(C)=O)[C@H](OC(C)=O)[C@H]2OC(C)=O)[C@@H](OC(C)=O)[C@@H]1OC(C)=O	·	·	–	–	·	·
O=[N+]([O-])c1ccc(NC(=S)NCCc2ccc(F)cc2)cc1	?	–	16µM	16µM	?	23µM
CCN(CC)S(=O)(=O)c1cc(N)ccc1C	·	·	·	·	–	·
Cc1nc(C2(C)CCN(C(=O)CCc3nc4ccccc4[nH]3)CC2)no1	·	·	·	·	–	·
CCOc1ccc(N(C(C)C(=O)N/N=C(\C)c2cccc(NC(=O)c3ccccc3)c2)S(C)(=O)=O)cc1 (stereo unspecified)	–	?	18µM	18µM	–	–
CC1CCC(NC(=O)COC(=O)c2cc3ccccc3[nH]2)CC1 (stereo unspecified)	·	·	·	·	–	·
O=C(Nc1ccc(-c2nc3ccccc3o2)c(O)c1)c1cc(-n2cnnc2)ccc1Cl	–	–	25.9µM	?	–	?
CCC12CN(CC#N)CC(C)(CN(CC#N)C1)C2=O	·	·	·	·	–	·
CCOc1ncccc1C(=O)N1CCN(C(=O)c2ccccc2)CC1	–	–	–	–	–	–
SMILES	HT1080-NT tox	IL1B secr inh	TDP1 cell CPT	TDP1 cell noCPT	ALOX12 inh	HT1080 IDH1KD tx
CCCCNC(=O)c1nc(-c2cccnc2)oc1-c1ccc(OC(F)(F)F)cc1	–	–	–	–	–	–
COc1ccccc1NC(=S)N1CCN(C/C=C/c2ccccc2)CC1	–	–	?	?	–	–
COc1ccc(C(=O)Nc2ccc3ncccc3c2)cc1	–	–	5.8µM	?	–	–
Cc1cccc(C(=O)Nc2ccc(-c3nc4cc(C(C)C)ccc4o3)cc2)c1	·	·	16.4µM	16.4µM	–	·
CCN1CCN(CCCNC(=O)c2ccc3c(c2)sc2nc(-c4ccc(C)cc4)cn23)CC1	·	·	1.3µM	1.3µM	?	·
Nc1nccnc1C(=O)NCc1ccc(Oc2ccc(F)cc2)cc1	·	·	·	·	–	·
O=C(CN1C2CCCC1CC(NC(=O)c1ccccc1)C2)Nc1ccccc1C(F)(F)F (stereo unspecified)	–	–	?	16µM	–	–
CC(C)Cc1nc2sc3c(NCC(C)O)ncnc3c2c2c1CCC2 (stereo unspecified)	·	·	·	·	–	·
COc1ccc(S(=O)(=O)N2CCC(Oc3ccc(-n4cnnn4)cc3)CC2)cc1	·	·	10.3µM	–	–	·
CC(CNC(C)(C)CO)c1ccccc1 (stereo unspecified)	·	·	·	·	–	·
CC(C)C(=O)Nc1ccc(COc2ccccc2CN(Cc2ccccc2)C(=O)OC(C)(C)C)cc1	–	–	15µM	15µM	–	?
CCC1CN(C(=O)N2CCC(C(=O)NCc3ccc(OC)cc3OC)CC2)c2ccccc2O1 (stereo unspecified)	–	–	?	–	–	–
COC(=O)c1ccccc1NC(=O)CN(C)S(=O)(=O)c1c(C)noc1C	·	·	·	·	–	·
Cc1ccnc(NC(=O)c2nc(-c3ccccc3)oc2C)c1	·	·	·	·	–	·
Cc1cccc(OCC(=O)Nc2nc3ccc([N+](=O)[O-])cc3s2)c1C	–	–	26µM	?	–	–
N=C(N)COc1ccc(Cl)c(Cl)c1	·	·	·	·	–	·
CNC(=S)N1CCc2cc(OC)c(OC)cc2C1COc1ccc(OC)cc1 (stereo unspecified)	–	–	–	?	–	–
CC(C)(C)NC(=S)N/N=C\c1ccc(-c2ccc([N+](=O)[O-])cc2)o1	–	·	9.2µM	9.2µM	45µM	–
CN(Cc1ccccc1)C(=O)Cn1c(=O)n(C)c2ccccc21	·	·	·	·	–	·
C=CCn1c(SCC(=O)c2[nH]c(C)c(C(=O)OCC)c2C)nc2scc(-c3ccc(OC)c(OC)c3)c2c1=O	–	–	14.6µM	13µM	–	–
O=C(N[C@H]1C/C=C\C[C@@H](CC(=O)N(CCO)Cc2ccccc2)C(=O)NC[C@H](c2ccccc2)OC1=O)OCC1c2ccccc2-c2ccccc21	23.1µM	–	3.66µM	4.11µM	?	?
